Screening data as filed in PubChem.
Most compounds without a hit are left out; they make up all but 12% or so of the library.
JMJD2A Tudor: inhibitors of human JMJD2A Tudor domain; AlphaScreen JMJD2A-Tudor / H3K4me3 peptide binding; Potency, µM (series often up to 114 µM), without a hit: top-dose activity change, negative = inhibition, actives largely listed as inhibitors; hit rate 4.4% among 390,000; further: on the % scale 0 is the no-effect control and ±100 the full control effect; nearly all actives have a fitted effect of over 50% in size
Sfp inh: blocks B. subtilis Sfp PPTase activity; AID 1490; hit rate 3.5% among 310,000; Potency, µM, for the others: largest response in the series, negative = inhibition, most hits filed as inhibitors; Biochemical Sfp PPTase activity, qHTS;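 further: the enzyme is Sfp with the accession as filed and its product quenches rhodamine fluorescence; 0% = enzyme reaction without inhibitor and -100% = no enzyme wells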
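Fluorescence-quenching assay: 15 nM Sfp-PPTase preincubated 15 min at room temperature with compound, then 5 uM rhodamine-CoA and 12.5 uM BHQ-2-labelled YbbR peptide added. Fluorescence (ex 525/em 598 nm) read at start and after 30 min; difference gives rate.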
BAZ2B inh: inhibitors of human BAZ2B bromodomain | Q9UIF8 | AlphaScreen BAZ2B-H3K14Ac peptide displacement | Potency, µM (doses to about 114 µM), without a hit: at the highest dose activity change, negative = inhibition, hits mostly inhibitors | hit rate 4.4% among 360,000; further: on the % scale 0 is the no-effect control and ±100 the full control effect; nearly all actives have a fitted effect of over 60% in size
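BAZ2B (50 nM) with biotin-H3(5-23)K14Ac peptide (50 nM) in PBS pH 7.4, 0.01% Tween-20, preformed 30 min, then compound 30 min at room temperature; top concentration 110uM. AlphaScreen streptavidin donor/nickel chelate acceptor beads (10 ug/mL final), 20 min dark, signal read.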
HP1b chromo inh: HP1-beta chromodomain-methylated histone interaction inhibition | AID 540317 | AlphaScreen HP1-beta / biotin-H3K9me3 peptide binding | P83916 | hit rate 0.56% among 390,000 | Potency, µM (series often up to 114 µM), for inactives: at the highest dose activity change, negative = inhibition, actives largely listed as inhibitors; further: nearly all actives have a fitted effect of over 70% in size
Target sequence (P83916 whole entry, looked up): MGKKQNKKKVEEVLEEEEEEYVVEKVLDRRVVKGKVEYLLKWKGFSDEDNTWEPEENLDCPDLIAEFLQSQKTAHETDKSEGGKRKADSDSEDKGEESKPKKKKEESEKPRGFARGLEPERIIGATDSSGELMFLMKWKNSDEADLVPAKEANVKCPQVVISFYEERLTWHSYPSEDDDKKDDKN
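HP1-beta protein (50 nM final) preincubated 30 min at room temperature with biotinylated H3(1-18)K9me3 peptide (50 nM) in PBS pH 7.4, 0.01% Tween-20, then compound added for 30 min. AlphaScreen streptavidin donor/nickel chelate acceptor beads (10 ug/mL final), 30 min dark, luminescence read.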
G9a inh: blocks human histone lysine methyltransferase G9a | G9a H3K9 monomethylation, AlphaScreen, 2 h | Potency, µM (highest dose often 102 µM), inactives show at the highest dose activity, negative = inhibition, most hits filed as inhibitors | hit rate 8.8% among 350,000; further: on the % scale 0 is the no-effect control and ±100 the full control effect; nearly all actives have a fitted effect of over 75% in size
Target sequence (Q96KQ7 913-1193 limits assumed): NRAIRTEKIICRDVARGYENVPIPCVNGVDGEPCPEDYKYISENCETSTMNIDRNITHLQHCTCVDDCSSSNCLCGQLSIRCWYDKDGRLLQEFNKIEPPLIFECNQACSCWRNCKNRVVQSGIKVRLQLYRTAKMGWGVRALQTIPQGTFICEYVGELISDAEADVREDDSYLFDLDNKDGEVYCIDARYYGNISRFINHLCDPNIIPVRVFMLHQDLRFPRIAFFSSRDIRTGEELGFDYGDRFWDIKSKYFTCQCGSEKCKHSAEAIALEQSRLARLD
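Compounds were preincubated with 20 nM G9a for 15 min, after which biotinylated H3K9 peptide (500 nM) and SAM (20 uM) started a 2 h room-temperature reaction. Monomethylated product was quantified by antibody-based AlphaScreen chemiluminescence.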
L3MBTL1 block: L3MBTL1 (human) inhibition. AlphaScreen L3MBTL1–H3K9me1 peptide binding. hit rate 0.66% among 230,000. AID 485360. Potency, µM (series often up to 57.1 µM), without a hit: at the highest dose activity, negative = inhibition, actives largely listed as inhibitors. Q9Y468; further: on the % scale 0 is the no-effect control and ±100 the full control effect; nearly all actives have a fitted effect of over 60% in size
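L3MBTL1 50 nM + b-AHA-H3(1-15)K9me1 75 nM, 30 min RT; compound added, 30 min RT; streptavidin donor/Ni-chelate acceptor beads 10 ug/mL each final, 30 min RT dark; AlphaScreen read.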
* marks the source's active call; other numbers are inactive results; ? = inconclusive; . = no result given; ! = not confirmed by another sample; [ ] = dose if it differs, or a comment. The call rests on the fitted dose curve; in most records, active means well fitted curve in the direction sought with a large enough effect; inconclusive means small, poorly fitted or top-dose-only effect, or another doubt; inactive means no such curve, though single readings can be large; an effect the other way counts as inactive or inconclusive. Potency means the concentration at half of the fitted maximal effect.

SMILES	JMJD2A Tudor	Sfp inh	BAZ2B inh	HP1b chromo inh	G9a inh	L3MBTL1 block
Cc1cccc(-n2c(-c3ccco3)nc3ccccc3c2=O)c1C	-17.4%	10.7%	1.3%	17.9%	?	-4.2%[2.29 µM]
Cc1cc(C(C#N)c2ccc(Cl)cc2)c(Cl)cc1NC(=O)c1cc(I)cc(I)c1O (centres undefined)	50.1µM*	?	44.7µM*	-13.2%	14.1µM*	?
COc1ccc(CCNCc2ccc(F)cc2)cc1OC	-8.4%	1.2%	13.2%	29.5%	76.9%[59 µM]	.
CN1C2CCCC1CC(=O)C2	.	5.2%	.	.	.	.
CC(N)Cc1c[nH]c2ccc(Cl)cc12 (centres undefined)	-9.8%	.	.	27.6%	.	.
NC(=S)c1cn(C2OC(CO)C(O)C2O)c2ncnc(N)c12 (centres undefined)	-12.1%	7.94µM*	-19.0%	-9.3%	10µM*	-10.5%
ClC1=C(Cl)C2(Cl)C3C4CC(C5OC45)C3C1(Cl)C2(Cl)Cl (centres undefined)	.	7.8%	.	.	-0.5%[12.7 µM]	.
CN(C)[C@@H]1C(=O)C(C(N)=O)=C(O)[C@@]2(O)C(=O)C3=C(O)c4c(O)ccc(Cl)c4[C@@](C)(O)[C@H]3C[C@@H]12	56.2µM*	-21.7%	17.8µM*	18.4%	?	.
Cc1c(C(=O)c2cccc3ccccc23)c2cccc3c2n1[C@H](CN1CCOCC1)CO3	56.2µM*	22.9%	.	-9.0%	11.2µM*!	.
CC1CCCC(NC(=O)COC(=O)c2cn(C)c3ccccc23)C1C (centres undefined)	-6.4%	.	4.0%	49.5%	20.8%[12.7 µM]	0.9%
CC(=O)c1ccc2c(c1)C1C(Cl)C(Sc3ccccc3[N+](=O)[O-])CC1C(C(=O)O)N2 (centres undefined)	35.5µM*	56.2µM*	10µM*	?	7.94µM*	3.98µM*
CC1CC[C@@]2(OC1)O[C@@H]1[C@@H](O)[C@H]3C4CC[C@H]5C[C@@H](O[C@@H]6O[C@H](CO)[C@H](O[C@@H]7O[C@H](CO)[C@@H](O)[C@H](O[C@@H]8OC[C@@H](O)[C@H](O)[C@H]8O)[C@H]7O[C@@H]7O[C@H](CO)[C@@H](O)[C@H](O[C@@H]8O[C@H](CO)[C@@H](O)[C@H](O)[C@H]8O)[C@H]7O)[C@H](O)[C@H]6O)[C@H](O)C[C@]5(C)C4CC[C@]3(C)[C@H]1[C@@H]2C (some centres undefined)	.	-0.9%	.	.	.	.
C/C=C1\C2C=C(C)C[C@@]1(N)c1ccc(=O)[nH]c1C2	.	-5.9%	.	.	-12.2%[2.33 µM]	.
C/C=C(/C)C(=O)O[C@H]1C(C)=C2C([C@@H]1OC(=O)CCCCCCC)[C@@](C)(OC(C)=O)C[C@@H](OC(=O)CCC)[C@@]1(O)[C@H]2OC(=O)[C@@]1(C)O (some centres undefined)	.	.	.	.	43.0%[12.7 µM]	.
CC(C)=CCCC1(C)C=Cc2c(O)c3c(c(CC=C(C)C)c2O1)OC12C(=CC4CC1C(C)(C)OC2(C/C=C(/C)C(=O)O)C4O)C3=O (centres undefined)	.	50.1µM*	.	.	.	.
Cc1ccc(-n2c(-c3nn(C)c(C)c3Cl)n[nH]c2=S)cc1	?	56.2µM*	-30.6%	-15.5%	?	.
CC1=C[C@@H]2c3cccc4[nH]cc(c34)C[C@H]2N(C)C1	-22.5%	-4.2%	-25.7%	1.3%[57 µM]	44.7µM*	.
c1ccc2ccccc2c1	-9.0%	?	5.8%	33.2%	-0.6%[0.501 µM]	10.9%
Cc1occc1C(=O)Nc1ccccc1	.	4.6%	.	.	.	.
Nc1ncnc2c1ncn2[C@@H]1O[C@H](COP(=O)(O)OP(=O)(O)OP(=O)(O)O)[C@H]2OC3(O[C@H]21)C([N+](=O)[O-])=CC(=[N+]([O-])[O-])C=C3[N+](=O)[O-] (some centres undefined)	.	8.91µM*	.	.	26.4%[59 µM]	.
CC[C@H]1C(=O)OC[C@H]1Cc1cncn1C	.	10.0%	.	.	5.2%[21.5 µM]	.
C=C(C)CSc1nnc([C@@H](N)Cc2c[nH]c3ccccc23)o1	-33.3%	-35.5%	-28.3%	40.7%	.	-3.7%
COc1ccc(N2C(=O)CS(=O)C(c3ccccc3)C2=O)cc1 (centres undefined)	8.91µM*	1.58µM*	?	12.6µM*	0.708µM*	?
CCOC(=O)N1CCC(NC(=O)c2ccc3c(c2)N(Cc2cccc(C)c2)C(=O)c2ccccc2S3(=O)=O)CC1	-19.5%	.	-12.5%	41.8%	5.5%[59 µM]	.
O=C1NO[C@@H]2CN[C@@H](C(=O)O)[C@H]12	.	-2.4%	.	.	.	.
SMILES	JMJD2A Tudor	Sfp inh	BAZ2B inh	HP1b chromo inh	G9a inh	L3MBTL1 block
C[C@H](N)Cc1cccc(C(F)(F)F)c1	.	.	.	.	29.9µM*	.
Cc1ccc(S(=O)(=O)NP(=O)(Oc2ccccc2)Oc2ccccc2)cc1	?	21.7%	-22.8%	18.4%	56.2µM*	.
O=C1NC(=O)N(Cc2ccc(F)cc2)C(=O)/C1=C\c1ccc([N+](=O)[O-])s1	20µM*	39.8µM*	35.5µM*	?	6.31µM*	.
CC1CCCN(CC(=O)c2ccc(Cl)c(Cl)c2)C1 (centres undefined)	-6.2%	-5.2%	?	65.3%	25.1µM*	-0.8%
CN(C)[C@@H]1C(=O)C(C(N)=O)=C(O)[C@@]2(O)C(=O)C3=C(O)c4c(O)cccc4[C@@](C)(O)[C@H]3[C@H](O)[C@@H]12	1.41µM*!	44.7µM*	2.82µM*	3.98µM*!	11.2µM*	1µM*!
O=C1NC(=O)C2(Cc3ccccc3N3CCCC32)C(=O)N1c1ccc(Cl)cc1 (centres undefined)	?	-1.5%	12.2%	14.8%	20µM*	-9.9%
N[C@@H](Cn1oc(=O)[nH]c1=O)C(=O)O	3.98µM*	44.7µM*	.	-7.5%	10µM*!	.
S=c1[nH]nc(-c2ccco2)n1-c1cccc2ccccc12	39.8µM*	-14.7%	-5.9%	12.9%	?	-5.2%
N#Cc1cc2c(nc1SCC(=O)Nc1ccc(C(F)(F)F)cc1)C1CCN2CC1	-4.1%	.	0.0%	35.6%	5.2%[59 µM]	.
COC(=O)[C@]12C(=O)C(C)=C(O)[C@@]1(C)C(C)=CC1[C@@]34CC[C@@H](OC(C)=O)C(C)(C)C3C(C[C@]12C)OC4=O (some centres undefined)	8.2%	11.0%	-18.1%	51.5%	12.7%[12.7 µM]	.
COc1ccc(CC2NCCc3cc(OC)c(OC)cc32)cc1OC (centres undefined)	.	8.9%	.	.	.	.
COc1ccc(CNCCc2c[nH]c3ccccc23)c(OC)c1C	5.62µM*	-27.0%	56.2µM*	?	15.8µM*	.
CC(=O)C1=NOC(CNc2ncc(C(F)(F)F)cc2Cl)C1 (centres undefined)	4.2%	17.1%	2.9%	42.3%	12.5%[59 µM]	4.0%
CNC(=O)[C@@H]1C[C@H]1[C@@H](NP(=O)(c1ccccc1)c1ccccc1)c1ccccc1	.	28.9%	.	.	.	.
COc1cc2c(cc1O)C(Cc1ccc(O)cc1)NCC2 (centres undefined)	-12.9%	-4.4%	-29.1%	36.1%	79.4µM*	0.9%
COc1cccc(CN2CCN(C(=O)COc3ccc4ccccc4c3)CC2)c1	-28.0%	?	-27.5%	10.3%	?	-1.4%
CCOc1ccc2c3c1O[C@H]1[C@@H](O)C=C[C@H]4[C@@H](C2)N(C)CC[C@@]341	.	15.2%	.	.	-43.9%[2.33 µM]	.
